Sampled rows, rich in hits. Any-hit rate of the full collection: about 4.4%.
tim10-1 inh – inhibits growth of tim10-1 mutant yeast. 330,000 tested, 2.2% active. AID 463190. inhibition, % at 20 µM. S. cerevisiae tim10-1 ts strain growth, BacTiter-Glo, 24 h;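 active means inhibition of at least 40%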;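 further: mutant grown at 25 °C; 0% = DMSO wells with yeast and 100% = wells holding no yeast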
PfHsp90 yeast 2 – reduces growth (ATP signal) of yeast expressing P. falciparum Hsp90. S. cerevisiae expressing PfHsp90, BacTiter-Glo ATP, 48 h; yeast lacking PDR1 and PDR3 efflux regulators. inhibition, % at 9.4 µM. 310,000 tested, 0.32% active. AID 504621;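 active means every replicate shows inhibition above about 80%, whatever the replicate mean, limit read from the data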;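 further: 0% = DMSO neutral controls and 100% = 20 µM radicicol positive controls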
SKKanGAS inh – blocks kanamycin growth of S. pyogenes SKKanGAS strain; BacTiter-Glo, 6 h; inhibition, % at 7.5 µM; 300,000 tested, 1.3% active; AID 1662;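 active means mean replicate score, as percent of positive control median, at least 50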;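 further: strain carries kanamycin resistance gene driven by streptokinase promoter and grows in 40 µg/ml kanamycin; loss of luminescence reflects streptokinase promoter inhibition or plain growth inhibition; 0% = median of DMSO wells and 100% = positive control at its reference dose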
tim23-1 inh – growth inhibitors of tim23-1 mutant yeast; S. cerevisiae tim23-1 growth, BacTiter-Glo luminescence, 24 h; 330,000 tested, 1.3% active; inhibition, % at 20 µM;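 active means growth inhibition of the mutant yeast at or above 50%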;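 further: temperature-sensitive mutant grown at 25 °C; plate controls were DMSO-treated mutant yeast for no effect and medium wells lacking yeast for full effect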
TIM10 inh – growth inhibitors of TIM10 yeast strain; S. cerevisiae TIM10 strain growth, BacTiter-Glo luminescence, 24 h; inhibition, % at 10 µM; 330,000 tested, 1.4% active;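 active means inhibition of 40% or more at the single tested concentration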;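 further: wild-type TIM10 isogenic control strain grown at permissive 25 °C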
tim10-1 confirm – tim10-1 yeast growth inhibition, confirmed. S. cerevisiae tim10-1 ts strain growth, BacTiter-Glo, 24 h. 7,400 tested, 56% active. shares compounds with tim10-1 inh. AID 463213. inhibition, % at 20 µM;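 active means inhibition of yeast growth at or above a set limit in either of two repeat tests at 20 µM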;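 further: tim10-1 mutant grown at permissive 25 °C to find synthetic lethal compounds; 0% = DMSO yeast wells and 100% = medium wells without yeast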
* = called active by the depositor; . = no result given.

SMILES	tim10-1 inh	PfHsp90 yeast 2	SKKanGAS inh	tim23-1 inh	TIM10 inh	tim10-1 confirm
CCOc1ccc(N(Cc2cc3ccc(C)cc3[nH]c2=O)S(=O)(=O)c2ccccc2)cc1	42*	7	16	45	3	15
N=c1c2c(-c3ccccc3)c(-c3ccccc3)n(Cc3ccco3)c2ncn1CCO	43*	-8	-5	36	32	28
Cc1cc(C(=O)CCl)c(C)n1CCc1ccc(F)cc1	21	-61	-2	49	28	.
O=S(=O)(/C=C/c1ccccc1)n1cnc2ccccc21	44*	-1	-2	29	38	32*
COc1ccccc1NC(=O)CSC1CC(=O)N(c2ccc3c(c2)OCO3)C1=O (stereo not drawn)	47*	3	-7	31	20	45*
CCCn1c(NC(=O)c2ccc(Cl)c(S(=O)(=O)N3CCCC3)c2)nc2ccccc21	44*	47	92*	25	32	31*
COc1nc(C)cc(C)c1S(=O)(=O)c1ccccc1C	2	-3	7	11	-8	.
Cc1ccc(CNCc2cc3c(C(C)(C)C)nn(-c4ccccc4)c3[nH]c2=O)cc1	50*	.	-1	46	24	39*
CC(C)c1ccc(NC2=CC(=O)CC(C)(C)C2)cc1	41*	-18	-2	38	17	15
COc1cc(C(=O)Nc2ccc(Cl)c(C(F)(F)F)c2)cc(OC)c1OC	43*	45	-1	44	36	53*
CCc1ccc2c(CN3CCN(S(=O)(=O)c4cccs4)CC3)cc(=O)oc2c1	41*	0	6	34	23	29
COc1ccccc1/C=C/C(=O)OCC(=O)Nc1c(C)nn(-c2ccccc2)c1C	45*	.	.	31	14	29
Cc1ccc(CSCCNC(=O)CSCc2ccc([N+](=O)[O-])cc2)cc1	42*	.	-8	33	14	29
CCN(CC)Cc1nc2c(c(=O)[nH]1)C1(CCCC1)Cc1ccccc1-2	36	.	-17	26	38	.
CCc1ccc(Nc2n[n+](-c3ccccc3)c(/C=C/c3ccccc3)s2)cc1	43*	.	-4	-15	1	15
CCOC(=O)c1ccc(N=Cc2cnc(N)nc2N)cc1	.	-19	.	.	.	.
Cc1nc2ccccc2c(N)c1C(=O)/C=C/c1ccccc1	4	-3	0	32	4	.
Cc1ccc(-c2cc(C(=O)Nc3cccnc3)c3ccccc3n2)s1	42*	12	5	35	28	13
CCO[C@@H]1OC(C(=O)NCc2ccccc2)=C[C@H](c2ccc(C(F)(F)F)cc2)[C@H]1CCCO	21	-1	16	28	13	.
CC(C)OC(=O)c1c(N)n(CCCN2CCOCC2)c2nc3ccccc3nc12	4	-10	-2	5	8	.
Cc1noc(C)c1NC(=O)N(C)C[C@H]1Oc2ccc(NC(=O)NC3CCCCC3)cc2C(=O)N([C@H](C)CO)C[C@@H]1C	-3	-7	.	-7	4	.
Cc1ccccc1CN1CCN(c2nc3ccccc3s2)CC1	41*	-1	19	40	5	24
CC(NCCN(C)C)C1CCC2C3CCc4cc(O)ccc4C3CCC12C (stereo not drawn)	.	-33	.	.	.	.
O=C(c1ccc2ncsc2c1)N1CCN(c2ccccc2Cl)CC1	49*	12	3	42	18	38*
CC(C)[C@H](NC(=O)N1CC(=O)Nc2ccccc21)C(=O)N[C@H](Cc1ccccc1)C(=O)O	7	-14	-1	10	1	.
O=C(C[C@H]1C[C@H](C(=O)N2CCCCC2)[C@@]2(CCc3ccccc3)c3[nH]c4ccc(Cl)cc4c3CCN2C1=O)NCCN1CCOCC1	10	10	.	31	-10	.
O=C(N/N=C/c1cccc([N+](=O)[O-])c1)c1c[nH]c2ccccc12	2	8	4	3	-9	.
O=C(Nc1cccc(C(F)(F)F)c1)C1CCCN(c2ncccn2)C1 (stereo not drawn)	42*	.	1	23	29	36*
C#CCOCCOCCOCCNc1nc(N2CCN(C(=O)CCCCCCCCCCNC(=O)Cn3cc(CCCCCN)nn3)CC2)nc(N2CCN(C(=O)CCCCCCCCCCNC(=O)[C@H]([C@@H](C)CC)n3cc(CCCCCN)nn3)CC2)n1	20	50	.	49	14	.
O=C(NN1C(=O)/C(=C/c2cccs2)SC1=S)c1ccccc1	-21	-49	3	6	-24	.
